Pf growth 48h: P. falciparum growth inhibition at 48 hours (one generation) | P. falciparum luciferase growth in erythrocytes, 48 h | Potency, µM (highest dose often 28.7 µM), inactives show top-dose activity change, negative = inhibition, actives largely listed as inhibitors | hit rate 5.9% among 310,000; further: potency means the concentration at half of the fitted maximal effect
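Luciferase-expressing P. falciparum in infected erythrocytes (2% hematocrit, 0.1% parasitemia final) in RPMI 1640/0.5% Albumax were exposed to compound for 48 hours at 37 C, 5% CO2; growth read as luminescence.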
Pf growth 96h: inhibits malaria parasite growth, 96 h | P. falciparum luciferase reporter growth, 96 h | hit rate 6.9% among 320,000 | Potency, µM (titrated, usually from 28.7 µM), inactives show top-dose activity change, negative = inhibition, usual class: inhibitors | AID 504834; further: potency means the concentration at half of the fitted maximal effect
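Infected RBCs, 2% Hct / 0.05% parasitemia final; luciferase-reporter P. falciparum; cpd 96 h, 37 C, 5% CO2; luciferase detection reagent; luminescence.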
HCV inh: HCV inhibition | Huh7.5.1 HCVcc-Cre infection, luciferase reporter, 44 h | AID 651820 | hit rate 3.4% among 340,000 | Potency, µM (series often up to 41.8 µM), inactives show at the top dose activity change, negative = inhibition, most hits filed as inhibitors; further: potency means the concentration at half of the fitted maximal effect
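1,000 cells/well; 4 h culture; + compound; + HCVcc-Cre (~0.5 moi); 44 h; luciferase substrate, RT 15 min; read 15 sec.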
HCMV antiviral: human cytomegalovirus inhibition | hit rate 4.5% among 410,000 | HFF cells, HCMV-luciferase reporter, 72 h; hits give low values | activity change, negative = inhibition, % at 57.5 µM; in the data active means activity change below about -60%; inconclusive means no clear call, values can overlap the other calls; inactive means above about -39%
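After 16 h attachment at 37C, HFF cells received test compound and HCMV-luciferase (1 PFU/cell); reporter luminescence read 72 h later, data normalized against buffer-only and known inhibitor Salinomycin.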
Starred values were filed as active, the others as inactive; ? = inconclusive; nt = no result shown. Most compounds without a hit are left out; they make up all but 13% or so of the library. Unless noted, the call rests on the fitted dose curve; in most records, active means well fitted inhibition curve with a large enough effect; inconclusive means small, poorly fitted or top-dose-only effect, or another doubt; inactive means no such curve, though single readings can be large or run the other way. On the % scale 0 is the no-effect control and ±100 the full control effect.

SMILES	Pf growth 48h	Pf growth 96h	HCV inh	HCMV antiviral
C/C(=N\O)c1ccc2c(c1)OCCO2	38%	250%	6%	0
CCOC(=O)c1c(C)[nH]c(C)c1S(=O)(=O)N(C)CC(=O)Nc1cccc(C(F)(F)F)c1	nt	nt	nt	-21
O=C(CSc1nncc2ccccc12)N1CCCCC1	7%	-34%	-6%	-64*
COc1cccc(CNC(=O)c2ccc3c(c2)nc2n3CCOC2)c1OC	nt	nt	nt	8
CCN1/C(=C/c2cccc[n+]2C)Sc2ccc(OC)cc21	1µM*	-27%	3.5µM*	-94*
C/C(=N\NC(=O)c1nnn(-c2nonc2N)c1CN(C)c1ccccc1)c1cccs1	-8%	33%	-16%	0
CC1CCC(C(C)C)C(OCC(O)CN2CCOCC2)C1 (centres undefined)	-6%	nt	5%	17
S=c1[nH]nc(-c2cccs2)n1/N=C/c1cn(-c2ccccc2)nc1-c1cccs1	60%	56%	?	95
Cc1ccc(N2CCN(C(C(=O)Nc3c(C)cccc3C)c3cc4ccccc4o3)CC2)cc1 (centres undefined)	nt	nt	nt	-19
CCC(CO)Oc1cc(NC(=O)c2cccc([N+](=O)[O-])c2)c2ncn(C(C)C)c2c1 (centres undefined)	nt	nt	2.8µM*	-13
Cc1nn(C)c(C)c1/C=N/N=C1\CCC2C3CCc4cc(O)ccc4C3CCC12C (centres undefined)	2.9µM*	nt	14%	?
Cn1c(=O)c2c(nc(N3CCCCC3)n2CCSc2nc3ccccc3s2)n(C)c1=O	1%	5%	?	-32
CCc1ccc(C(O)(c2ccccc2OC)C(CN2CCOCC2)c2ccccc2)cc1 (centres undefined)	?	15%	6%	?
CC(C)(C)c1ccc(C(=O)Nc2nnc(C3=COCCO3)o2)cc1	15µM*	9.3µM*	15%	-8
Cc1ccccc1CNC(=O)C(=O)NCCC1CCCCN1S(=O)(=O)c1cccs1 (centres undefined)	?	12µM*	?	-29
Cc1ccc2[nH]c(=O)c(-c3nc4ccccn4c3NCc3ccco3)cc2c1	33%	4.7µM*	-1%	72
COc1cc(/C=C/C(=O)N2CCN(CC(O)COc3ccccc3)CC2)cc(OC)c1OC (centres undefined)	?	4.1µM*	-21%	-82*
CC(Cl)C(=O)N1c2ccccc2CCc2ccccc21 (centres undefined)	?	?	2%	-30
Cc1ccc(NC(=O)/C=C\C(=O)N(c2ccc(C(C)C)cc2)C(C(=O)NCc2ccco2)c2ccc(Cl)cc2)cc1 (centres undefined)	nt	nt	nt	-76*
COc1ccc2c(c1)c(CC(=O)NCc1cc([N+](=O)[O-])ccc1O)c(C)n2C(=O)c1ccc(Cl)cc1	?	5.9µM*	?	nt
CC(C(=O)NCCC1=CCCCC1)N1C(=O)c2ccccc2C1=O (centres undefined)	-18%	5.9µM*	12%	1
CCc1nc2sc3c(N4CCC(C)CC4)ncnc3c2c2c1CCCC2	nt	nt	nt	-4
O=C(O)/C=C/C(=O)Nc1ccc(NC(=O)c2ccccc2)c(Cl)c1	80%	?	8.9µM*	?
CN(C)S(=O)(=O)c1ccc(N2CCCC2)c(C(=O)Nc2nc(-c3ccc(F)cc3)cs2)c1	9.3µM*	?	7%	53
CCN(c1ccccc1)c1ncnc2c1cnn2-c1ccc(OC)cc1	nt	nt	nt	4
SMILES	Pf growth 48h	Pf growth 96h	HCV inh	HCMV antiviral
Cc1cccc(-c2nnc(SCCC(=O)O)o2)c1	nt	nt	nt	-88*
CCN(CC)S(=O)(=O)c1cccc(NC(=O)Nc2cccc(C(F)(F)F)c2)c1	nt	4.1µM*	2µM*	nt
C[C@@]12C(=O)Nc3ccc(Cl)cc3C(=O)N1[C@H]1c3cc(Br)ccc3OC[C@@H]1[C@@H]2c1ccccc1	nt	nt	?	-34
COc1ccc(CCNC(=O)CCCCn2c(=O)c3ccccc3n(CC(=O)Nc3ccccc3C)c2=O)cc1OC	nt	nt	nt	14
CN(C)c1ccc(/C=C2/C(=N\O)C3CCN2CC3)cc1	176%	86%	-14%	-98*
O=C(c1cc2cc(Cl)ccc2[nH]1)N1CCc2ccccc2C1	?	-55%	?	12
CC(C)c1ccc(NC2CCCN(C(=O)CCc3cnn(C)c3)C2)cc1 (centres undefined)	1%	7.4µM*	-11%	13
Cc1cc(N/N=C/c2ccccc2O)nc(N2CCOCC2)n1	10µM*	?	?	9
C=CCn1c(C(c2ccccc2)c2ccccc2)n[nH]c1=S	-20%	3.7µM*	13%	22
CC(=O)c1ccc(N2CCN(C(=O)c3cc4c(-c5ccccc5F)nn(C)c4s3)CC2)cc1	nt	?	14µM*	-13
CC1(C)CC(CCN(Cc2ccccc2)C(=O)c2ccco2)(c2ccccc2)CCO1 (centres undefined)	?	1.9µM*	-2%	-38
O=C(NCCCO)c1cc2c(cn1)[nH]c1ccccc12	63%	69%	-5%	32
CCOC(=O)c1c(C)n(C)c2ccc(OCC(O)CNC(CC)CO)cc12 (centres undefined)	?	2.1µM*	?	6
CCn1c2ccccc2c2cc(NS(=O)(=O)c3ccc(C)cc3)ccc21	-4%	?	?	-60*
Cc1ccc(C(=O)NCCSc2c(C)[nH]c3ccccc23)cc1[N+](=O)[O-]	12%	?	11µM*	11
O=C(NCc1ccc(C(F)(F)F)cc1)c1ccc(-c2ccc(F)c(F)c2)c2ccoc12	nt	nt	nt	1
Cc1ccc2nc(NC(=O)c3ccc(NS(=O)(=O)c4cccs4)cc3)sc2c1	?	0.47µM*	-9%	-31
CCC(C)n1c(-c2ccco2)nc2nc3ccccc3nc21 (centres undefined)	?	10µM*	nt	nt
O=C(COc1ccccc1)Nc1ccc(C(=O)OCc2cc(=O)n3nc(C4CC4)sc3n2)cc1	nt	nt	nt	15
Cc1ccc(S(=O)(=O)N2CCCCC2)cc1NC(=O)COC(=O)C1CC1	nt	nt	nt	-31
Cc1ccc(C)c(N(C(=O)Cc2cccs2)C(C(=O)NC2CCCC2)c2ccc(C)o2)c1 (centres undefined)	?	-12%	7%	?
COc1cc(CN2CCCC(CO)(Cc3ccccc3)C2)ccc1O (centres undefined)	16%	10µM*	-10%	23
Cc1ccc(-c2onc(C)c2C)cc1S(=O)(=O)Nc1ccc(Cl)cn1	nt	nt	nt	103
O=C(Nc1cc(F)ccc1F)c1ccc(-n2cncn2)c([N+](=O)[O-])c1	12%	13%	-25%	-5

Compound activity from PubChem BioAssay.
